# Experimental data published in article PMC7862700, “An all-to-all approach to the identification of sequence-specific readers for epigenetic DNA modifications on cytosine”.
# Assays:
# Assay in all cases: DAPPL (digital affinity profiling via proximity ligation, sequencing); 10 mM Tris-HCl pH 7.5, 50 mM NaCl, 1 mM DTT, 4% glycerol, room temperature, 30 min; GST-TFs on glutathione beads, 16-mer random dsDNA library, 0.1% formaldehyde crosslink after washing; high values mean tight binding
# FLI1 = target: T1, FLI1 (Homo sapiens, UniProt Q01543 1-452); details: protein: recombinant; tags: N-terminal GST; dsDNA, one strand shown
# T1 sequence: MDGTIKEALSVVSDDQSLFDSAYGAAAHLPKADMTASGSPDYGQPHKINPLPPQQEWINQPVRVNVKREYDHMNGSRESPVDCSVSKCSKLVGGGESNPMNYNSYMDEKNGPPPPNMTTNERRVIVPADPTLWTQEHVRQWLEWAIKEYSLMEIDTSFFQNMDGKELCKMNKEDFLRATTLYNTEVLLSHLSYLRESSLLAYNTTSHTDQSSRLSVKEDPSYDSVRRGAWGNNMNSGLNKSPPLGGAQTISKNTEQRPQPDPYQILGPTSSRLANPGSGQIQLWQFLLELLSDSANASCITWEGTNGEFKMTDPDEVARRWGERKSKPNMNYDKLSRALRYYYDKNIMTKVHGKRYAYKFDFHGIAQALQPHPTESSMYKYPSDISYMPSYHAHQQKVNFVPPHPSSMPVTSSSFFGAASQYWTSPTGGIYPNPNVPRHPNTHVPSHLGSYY
# Summary of the method: (§1)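 Human transcription factors fused to GST were expressed in yeast, captured on glutathione beads, given DNA barcodes and pooled with a GST-only negative control. Pools were incubated with 200 nmole of a 16-mer random double-stranded DNA library in Tris/NaCl/DTT/glycerol buffer at room temperature for 30 min. They were then washed, crosslinked with 0.1% formaldehyde, proximity-ligated (BsaI/T4 ligase, 1 h, 37 °C), PCR-amplified and sequenced on an Illumina NextSeq500. Binding signal is each 6-mer's read frequency for a factor divided by its frequency for the GST control.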
# ELK1 = target: T2, ELK1 (Homo sapiens, UniProt P19419 1-428); details: protein: recombinant; tags: N-terminal GST; dsDNA, one strand shown
# T2 sequence: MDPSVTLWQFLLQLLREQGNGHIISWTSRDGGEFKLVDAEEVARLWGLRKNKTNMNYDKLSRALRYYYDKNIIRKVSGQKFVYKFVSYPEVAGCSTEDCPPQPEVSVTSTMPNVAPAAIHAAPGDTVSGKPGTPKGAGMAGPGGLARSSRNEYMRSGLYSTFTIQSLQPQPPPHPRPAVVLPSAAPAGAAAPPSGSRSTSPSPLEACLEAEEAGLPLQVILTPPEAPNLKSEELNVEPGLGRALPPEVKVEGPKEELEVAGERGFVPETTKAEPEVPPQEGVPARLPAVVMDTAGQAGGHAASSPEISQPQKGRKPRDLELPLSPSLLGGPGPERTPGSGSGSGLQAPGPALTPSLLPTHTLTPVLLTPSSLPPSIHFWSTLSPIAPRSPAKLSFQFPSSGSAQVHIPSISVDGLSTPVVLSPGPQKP
# Summary of the method: as §1
# GABPA = target: T3, GABPA (Homo sapiens, UniProt Q06546 1-454); details: protein: recombinant; tags: N-terminal GST; dsDNA, one strand shown
# T3 sequence: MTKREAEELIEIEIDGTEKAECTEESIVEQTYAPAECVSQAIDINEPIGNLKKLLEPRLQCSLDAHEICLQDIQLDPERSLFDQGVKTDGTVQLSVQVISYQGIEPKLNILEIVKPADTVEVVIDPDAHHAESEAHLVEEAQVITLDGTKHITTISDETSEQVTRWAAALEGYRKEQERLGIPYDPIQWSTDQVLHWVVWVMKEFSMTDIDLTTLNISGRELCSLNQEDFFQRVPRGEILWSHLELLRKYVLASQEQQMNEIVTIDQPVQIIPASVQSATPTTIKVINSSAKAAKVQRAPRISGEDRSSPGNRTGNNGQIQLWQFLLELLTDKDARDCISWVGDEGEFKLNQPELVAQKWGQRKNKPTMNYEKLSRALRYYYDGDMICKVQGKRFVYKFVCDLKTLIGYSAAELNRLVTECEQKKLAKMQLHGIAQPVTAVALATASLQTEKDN
# Summary of the method: as §1
# ERG = target: T4, ERG (Homo sapiens, UniProt P11308 1-479); details: protein: recombinant; tags: N-terminal GST; dsDNA, one strand shown
# T4 sequence: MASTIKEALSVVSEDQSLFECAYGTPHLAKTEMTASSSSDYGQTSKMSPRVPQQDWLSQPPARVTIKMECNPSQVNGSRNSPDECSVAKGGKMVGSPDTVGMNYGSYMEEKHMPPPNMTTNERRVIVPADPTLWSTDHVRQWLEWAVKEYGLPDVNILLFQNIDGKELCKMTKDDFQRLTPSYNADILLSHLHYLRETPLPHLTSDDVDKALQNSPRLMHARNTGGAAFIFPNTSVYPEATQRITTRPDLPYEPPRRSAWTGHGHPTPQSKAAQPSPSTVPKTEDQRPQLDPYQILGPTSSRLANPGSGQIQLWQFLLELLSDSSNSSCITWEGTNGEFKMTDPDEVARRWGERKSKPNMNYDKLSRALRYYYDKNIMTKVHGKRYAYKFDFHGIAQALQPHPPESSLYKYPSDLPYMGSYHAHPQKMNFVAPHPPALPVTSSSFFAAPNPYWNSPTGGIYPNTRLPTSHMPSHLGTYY
# Summary of the method: as §1
# ELF1 = ELF1 (Homo sapiens, UniProt P32519 1-619); details: protein: recombinant; tags: N-terminal GST; dsDNA, one strand shown
# Sequence of ELF1 (P32519 whole entry): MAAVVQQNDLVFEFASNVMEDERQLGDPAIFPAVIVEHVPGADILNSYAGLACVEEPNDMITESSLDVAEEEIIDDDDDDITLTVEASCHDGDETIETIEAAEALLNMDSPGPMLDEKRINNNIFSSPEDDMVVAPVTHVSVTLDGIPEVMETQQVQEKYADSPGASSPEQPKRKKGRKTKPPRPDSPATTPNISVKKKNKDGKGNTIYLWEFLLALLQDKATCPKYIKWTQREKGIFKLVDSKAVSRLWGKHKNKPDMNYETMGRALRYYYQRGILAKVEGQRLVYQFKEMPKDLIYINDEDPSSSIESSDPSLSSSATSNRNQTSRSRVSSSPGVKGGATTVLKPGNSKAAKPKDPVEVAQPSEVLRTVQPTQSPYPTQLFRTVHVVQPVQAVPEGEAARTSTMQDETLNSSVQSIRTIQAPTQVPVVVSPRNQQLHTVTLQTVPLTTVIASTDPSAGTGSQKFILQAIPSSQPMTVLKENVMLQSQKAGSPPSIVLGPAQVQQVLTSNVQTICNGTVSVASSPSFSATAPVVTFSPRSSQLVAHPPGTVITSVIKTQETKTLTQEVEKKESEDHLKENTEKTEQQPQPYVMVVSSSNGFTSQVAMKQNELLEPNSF
# Summary of the method: as §1
# EHF = target: T5, EHF (Homo sapiens, UniProt Q9NZC4 1-300); details: protein: recombinant; tags: N-terminal GST; dsDNA, one strand shown
# T5 sequence: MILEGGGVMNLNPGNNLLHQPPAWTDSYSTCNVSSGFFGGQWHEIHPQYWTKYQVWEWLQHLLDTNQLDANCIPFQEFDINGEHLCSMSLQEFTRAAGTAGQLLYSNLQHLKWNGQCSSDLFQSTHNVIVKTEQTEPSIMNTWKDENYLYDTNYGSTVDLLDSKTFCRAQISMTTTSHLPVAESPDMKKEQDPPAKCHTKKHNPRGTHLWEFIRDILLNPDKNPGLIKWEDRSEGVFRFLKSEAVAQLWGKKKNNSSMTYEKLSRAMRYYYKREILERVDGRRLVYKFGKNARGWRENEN
# Summary of the method: as §1
# SPI1 = SPI1 (Homo sapiens, UniProt P17947 1-270); details: protein: recombinant; tags: N-terminal GST; dsDNA, one strand shown
# Summary of the method: as §1
# SPIB = SPIB (Homo sapiens, UniProt Q01892 1-262); details: protein: recombinant; tags: N-terminal GST; dsDNA, one strand shown
# Sequence of SPIB (Q01892 whole entry): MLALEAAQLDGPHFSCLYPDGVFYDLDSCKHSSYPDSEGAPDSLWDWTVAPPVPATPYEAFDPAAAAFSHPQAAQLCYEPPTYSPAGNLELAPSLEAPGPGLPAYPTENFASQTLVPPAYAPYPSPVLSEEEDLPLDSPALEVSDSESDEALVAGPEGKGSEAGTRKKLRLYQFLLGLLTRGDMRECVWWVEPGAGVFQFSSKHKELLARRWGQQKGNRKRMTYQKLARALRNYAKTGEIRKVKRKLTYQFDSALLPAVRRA
# Summary of the method: as §1
# ELK3 = target: T6, ELK3 (Homo sapiens, UniProt P41970 1-407); details: protein: recombinant; tags: N-terminal GST; dsDNA, one strand shown
# T6 sequence: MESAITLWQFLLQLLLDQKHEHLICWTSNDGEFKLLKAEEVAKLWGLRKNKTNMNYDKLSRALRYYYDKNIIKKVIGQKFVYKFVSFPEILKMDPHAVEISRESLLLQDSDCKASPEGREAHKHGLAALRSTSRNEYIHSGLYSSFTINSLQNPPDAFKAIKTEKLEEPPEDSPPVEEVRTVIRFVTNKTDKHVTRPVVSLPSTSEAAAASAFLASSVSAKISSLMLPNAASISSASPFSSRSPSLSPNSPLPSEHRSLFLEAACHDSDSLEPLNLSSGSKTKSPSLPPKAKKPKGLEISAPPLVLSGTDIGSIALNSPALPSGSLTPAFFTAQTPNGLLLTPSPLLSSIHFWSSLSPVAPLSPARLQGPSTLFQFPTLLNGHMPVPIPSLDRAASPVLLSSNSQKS
# Summary of the method: as §1
# FEV = target: T7, FEV (Homo sapiens, UniProt Q99581 1-238); details: protein: recombinant; tags: N-terminal GST; dsDNA, one strand shown
# T7 sequence: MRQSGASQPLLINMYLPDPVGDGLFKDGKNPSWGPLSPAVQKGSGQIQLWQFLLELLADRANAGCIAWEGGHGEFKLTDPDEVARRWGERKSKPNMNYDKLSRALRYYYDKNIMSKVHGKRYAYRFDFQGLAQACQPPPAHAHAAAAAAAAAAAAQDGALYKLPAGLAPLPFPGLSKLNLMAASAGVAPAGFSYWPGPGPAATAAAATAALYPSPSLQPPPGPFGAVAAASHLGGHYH
# Summary of the method: as §1
# ETV5 = ETV5 (Homo sapiens, UniProt P41161 1-510); details: protein: recombinant; tags: N-terminal GST; dsDNA, one strand shown
# Sequence of ETV5 (P41161 whole entry): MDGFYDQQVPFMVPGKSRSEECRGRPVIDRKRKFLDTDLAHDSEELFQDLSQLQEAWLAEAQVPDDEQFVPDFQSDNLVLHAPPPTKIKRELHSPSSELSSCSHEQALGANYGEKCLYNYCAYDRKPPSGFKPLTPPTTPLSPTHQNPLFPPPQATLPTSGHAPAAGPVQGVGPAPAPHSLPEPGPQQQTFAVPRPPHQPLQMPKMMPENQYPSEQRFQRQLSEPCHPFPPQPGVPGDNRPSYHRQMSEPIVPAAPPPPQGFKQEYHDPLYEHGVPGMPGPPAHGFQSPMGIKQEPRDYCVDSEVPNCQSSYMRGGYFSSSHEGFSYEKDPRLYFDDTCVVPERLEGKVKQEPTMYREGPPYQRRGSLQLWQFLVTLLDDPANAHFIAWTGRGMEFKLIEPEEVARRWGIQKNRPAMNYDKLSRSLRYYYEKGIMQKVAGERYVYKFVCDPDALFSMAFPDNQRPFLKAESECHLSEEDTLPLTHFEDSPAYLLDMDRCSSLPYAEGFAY
# Summary of the method: as §1
# HSF1 = HSF1 (Homo sapiens, UniProt Q00613 1-529); details: protein: recombinant; tags: N-terminal GST; chain copies: 3; dsDNA, one strand shown
# Sequence of HSF1 (Q00613 whole entry): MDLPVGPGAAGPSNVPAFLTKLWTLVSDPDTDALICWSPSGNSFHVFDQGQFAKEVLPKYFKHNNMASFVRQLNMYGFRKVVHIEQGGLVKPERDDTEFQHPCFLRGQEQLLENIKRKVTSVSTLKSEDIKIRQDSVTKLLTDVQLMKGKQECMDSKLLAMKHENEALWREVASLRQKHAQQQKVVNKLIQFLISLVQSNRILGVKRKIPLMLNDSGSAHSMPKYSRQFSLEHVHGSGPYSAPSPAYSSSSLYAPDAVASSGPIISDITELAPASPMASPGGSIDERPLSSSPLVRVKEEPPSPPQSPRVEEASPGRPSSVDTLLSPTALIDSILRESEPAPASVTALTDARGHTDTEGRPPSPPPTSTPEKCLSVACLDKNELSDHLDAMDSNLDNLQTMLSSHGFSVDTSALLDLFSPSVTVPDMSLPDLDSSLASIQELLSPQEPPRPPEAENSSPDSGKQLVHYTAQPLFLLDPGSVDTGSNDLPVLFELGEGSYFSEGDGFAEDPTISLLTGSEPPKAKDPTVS
# Summary of the method: as §1
# SPIC = target: T8, SPIC (Homo sapiens, UniProt Q8N5J4 1-248); details: protein: recombinant; tags: N-terminal GST; dsDNA, one strand shown
# T8 sequence: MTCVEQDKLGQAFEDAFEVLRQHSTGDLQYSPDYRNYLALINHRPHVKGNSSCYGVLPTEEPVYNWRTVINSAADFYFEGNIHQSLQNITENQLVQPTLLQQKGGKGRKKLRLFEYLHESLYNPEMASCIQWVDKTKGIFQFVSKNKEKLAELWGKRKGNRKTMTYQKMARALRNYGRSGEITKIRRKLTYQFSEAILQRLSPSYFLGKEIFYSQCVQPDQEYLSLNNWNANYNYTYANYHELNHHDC
# Summary of the method: as §1
# ELF4 = ELF4 (Homo sapiens, UniProt Q99607 1-663); details: protein: recombinant; tags: N-terminal GST; dsDNA, one strand shown
# Sequence of ELF4 (Q99607 whole entry): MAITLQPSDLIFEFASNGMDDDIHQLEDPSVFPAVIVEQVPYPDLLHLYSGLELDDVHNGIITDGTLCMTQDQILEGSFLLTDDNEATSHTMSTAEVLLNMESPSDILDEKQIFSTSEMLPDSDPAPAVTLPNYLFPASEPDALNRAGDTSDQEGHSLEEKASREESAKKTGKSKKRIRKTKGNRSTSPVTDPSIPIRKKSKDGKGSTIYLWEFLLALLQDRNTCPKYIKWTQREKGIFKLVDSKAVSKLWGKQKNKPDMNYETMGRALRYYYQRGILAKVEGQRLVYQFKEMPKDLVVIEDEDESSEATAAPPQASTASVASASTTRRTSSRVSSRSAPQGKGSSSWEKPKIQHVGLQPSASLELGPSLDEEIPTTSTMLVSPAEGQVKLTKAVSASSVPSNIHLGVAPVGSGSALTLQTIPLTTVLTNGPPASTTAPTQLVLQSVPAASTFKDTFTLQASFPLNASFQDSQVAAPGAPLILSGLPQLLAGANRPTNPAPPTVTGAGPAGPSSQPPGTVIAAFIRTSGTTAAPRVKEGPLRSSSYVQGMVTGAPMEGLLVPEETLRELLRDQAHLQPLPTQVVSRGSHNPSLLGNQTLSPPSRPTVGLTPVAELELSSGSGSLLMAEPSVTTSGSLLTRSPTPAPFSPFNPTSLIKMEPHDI
# Summary of the method: as §1
# ELK4 = target: T9, ELK4 (Homo sapiens, UniProt P28324-2 1-405); details: protein: recombinant; tags: N-terminal GST; dsDNA, one strand shown
# T9 sequence: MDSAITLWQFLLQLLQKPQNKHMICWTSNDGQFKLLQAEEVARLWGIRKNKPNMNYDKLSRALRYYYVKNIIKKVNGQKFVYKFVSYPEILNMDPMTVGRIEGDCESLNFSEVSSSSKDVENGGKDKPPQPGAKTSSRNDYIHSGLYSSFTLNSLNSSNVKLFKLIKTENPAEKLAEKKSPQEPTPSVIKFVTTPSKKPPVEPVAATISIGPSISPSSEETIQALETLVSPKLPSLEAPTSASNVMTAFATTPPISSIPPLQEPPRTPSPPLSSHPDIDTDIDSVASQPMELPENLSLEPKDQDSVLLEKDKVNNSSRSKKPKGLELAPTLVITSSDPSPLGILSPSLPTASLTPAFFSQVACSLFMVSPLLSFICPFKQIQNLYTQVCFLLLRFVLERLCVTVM
# Summary of the method: as §1
# ETV2 = target: T10, ETV2 (Homo sapiens, UniProt O00321 1-342); details: protein: recombinant; tags: N-terminal GST; dsDNA, one strand shown
# T10 sequence: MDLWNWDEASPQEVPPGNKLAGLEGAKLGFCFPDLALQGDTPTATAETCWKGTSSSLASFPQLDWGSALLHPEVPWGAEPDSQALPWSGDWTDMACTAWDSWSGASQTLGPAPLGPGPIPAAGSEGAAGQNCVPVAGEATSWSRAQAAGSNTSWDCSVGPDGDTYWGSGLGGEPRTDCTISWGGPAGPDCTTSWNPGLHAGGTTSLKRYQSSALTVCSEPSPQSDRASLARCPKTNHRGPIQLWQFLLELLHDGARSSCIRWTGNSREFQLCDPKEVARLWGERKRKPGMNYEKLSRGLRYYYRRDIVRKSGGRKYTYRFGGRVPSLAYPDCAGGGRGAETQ
# Summary of the method: as §1
# ELF3 = target: T11, ELF3 (Homo sapiens, UniProt P78545 1-371); details: protein: recombinant; tags: N-terminal GST; dsDNA, one strand shown
# T11 sequence: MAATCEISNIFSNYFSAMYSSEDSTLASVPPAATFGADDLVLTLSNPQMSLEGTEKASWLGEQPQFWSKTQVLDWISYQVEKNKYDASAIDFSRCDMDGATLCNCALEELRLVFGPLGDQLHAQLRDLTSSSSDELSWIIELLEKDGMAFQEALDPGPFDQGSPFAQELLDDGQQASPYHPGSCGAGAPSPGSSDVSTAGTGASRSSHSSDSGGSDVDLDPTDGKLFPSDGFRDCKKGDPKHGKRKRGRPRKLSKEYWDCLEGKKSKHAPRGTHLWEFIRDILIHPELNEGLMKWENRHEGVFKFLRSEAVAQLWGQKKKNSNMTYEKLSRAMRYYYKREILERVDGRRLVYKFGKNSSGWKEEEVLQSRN
# Summary of the method: as §1
# CRX = CRX (Homo sapiens, UniProt O43186 1-299); details: protein: recombinant; tags: N-terminal GST; dsDNA, one strand shown
# Sequence of CRX (O43186 whole entry): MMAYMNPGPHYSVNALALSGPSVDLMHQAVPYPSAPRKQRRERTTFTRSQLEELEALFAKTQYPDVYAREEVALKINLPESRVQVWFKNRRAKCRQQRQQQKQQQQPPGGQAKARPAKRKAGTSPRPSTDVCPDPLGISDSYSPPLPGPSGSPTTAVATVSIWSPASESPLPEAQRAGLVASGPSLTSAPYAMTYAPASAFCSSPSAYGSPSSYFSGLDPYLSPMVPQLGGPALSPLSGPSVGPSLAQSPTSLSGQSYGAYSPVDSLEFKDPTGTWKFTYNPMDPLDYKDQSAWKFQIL
# Summary of the method: as §1
# ETV1 = ETV1 (Homo sapiens, UniProt P50549 1-477); details: protein: recombinant; tags: N-terminal GST; dsDNA, one strand shown
# Sequence of ETV1 (P50549 whole entry): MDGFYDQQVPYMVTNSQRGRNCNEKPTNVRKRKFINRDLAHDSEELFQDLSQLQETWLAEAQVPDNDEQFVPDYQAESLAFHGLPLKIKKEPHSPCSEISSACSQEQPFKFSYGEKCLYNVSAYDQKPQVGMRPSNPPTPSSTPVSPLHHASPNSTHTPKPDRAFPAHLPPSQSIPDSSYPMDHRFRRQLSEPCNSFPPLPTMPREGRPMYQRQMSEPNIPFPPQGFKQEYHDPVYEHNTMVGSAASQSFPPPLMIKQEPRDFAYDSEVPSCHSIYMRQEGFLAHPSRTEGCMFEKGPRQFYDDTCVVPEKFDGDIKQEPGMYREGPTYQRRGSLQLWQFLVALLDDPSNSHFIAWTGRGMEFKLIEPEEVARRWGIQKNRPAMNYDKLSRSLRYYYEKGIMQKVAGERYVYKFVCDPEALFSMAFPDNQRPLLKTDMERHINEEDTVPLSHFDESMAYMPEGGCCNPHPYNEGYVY
# Summary of the method: as §1
sequence,measurement,setting,value
GCTCAA,binding signal,FLI1,"1.05 fold enrichment (6-mer frequency, TF over GST control)"
same,binding signal,ELK1,"1.1 fold enrichment (6-mer frequency, TF over GST control)"
same,binding signal,GABPA,"1.05 fold enrichment (6-mer frequency, TF over GST control)"
same,binding signal,ERG,"1.15 fold enrichment (6-mer frequency, TF over GST control)"
same,binding signal,ELF1,"1.09 fold enrichment (6-mer frequency, TF over GST control)"
same,binding signal,EHF,"1.13 fold enrichment (6-mer frequency, TF over GST control)"
same,binding signal,SPI1,"1.09 fold enrichment (6-mer frequency, TF over GST control)"
same,binding signal,SPIB,"1.1 fold enrichment (6-mer frequency, TF over GST control)"
same,binding signal,ELK3,"1.01 fold enrichment (6-mer frequency, TF over GST control)"
same,binding signal,FEV,"1.07 fold enrichment (6-mer frequency, TF over GST control)"
same,binding signal,ETV5,"1.12 fold enrichment (6-mer frequency, TF over GST control)"
same,binding signal,HSF1,"1.16 fold enrichment (6-mer frequency, TF over GST control)"
same,binding signal,SPIC,"1.19 fold enrichment (6-mer frequency, TF over GST control)"
same,binding signal,ELF4,"1.16 fold enrichment (6-mer frequency, TF over GST control)"
same,binding signal,ELK4,"1.03 fold enrichment (6-mer frequency, TF over GST control)"
same,binding signal,ETV2,"1.1 fold enrichment (6-mer frequency, TF over GST control)"
same,binding signal,ELF3,"1.11 fold enrichment (6-mer frequency, TF over GST control)"
same,binding signal,CRX,"1.31 fold enrichment (6-mer frequency, TF over GST control)"
same,binding signal,ETV1,"1.1 fold enrichment (6-mer frequency, TF over GST control)"
